Compound activity from PubChem BioAssay.
pPAFAH inh: pPAFAH enzyme inhibitors, primary screen, biochemical, fluorescence polarization, human | inhibition, % at 3.39 µM | Platelet-activating factor acetylhydrolase (Homo sapiens), Q13093 | recombinant pPAFAH, FP-rhodamine probe fluorescence polarization | actives 1.5% (n = 330,000);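 active means inhibition above the mean inhibition across the screen plus 3 SD, cut at about 25% in these data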;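 further: inhibitors block binding of the rhodamine activity-based probe so polarization drops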
PME-1 inh: PME-1 inhibitors via competitive probe labeling, primary screen, biochemical, fluorescence polarization, FP-Rh probe, HTS; recombinant PME-1; Protein phosphatase methylesterase 1 (Homo sapiens), Q9Y570; actives 0.53% (n = 320,000); inhibition, % at 5.9 µM; AID 2130, 2009;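 active means inhibition above the campaign mean of all compounds plus 3 SD, cut at about 26% in these data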;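 further: competitive labeling of PME-1 active site by serine hydrolase directed probe; inhibitors block probe labeling so polarization falls and inhibition rises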
Fam108B counter: mouse Fam108B serine hydrolase inhibitors, primary screen, counter-screen for RBBP9 inhibitor project, biochemical, fluorescence polarization; actives 0.33% (n = 300,000); inhibition, % at 9.51 µM; AID 1947, 2009; recombinant Fam108B, FP-Rh probe fluorescence polarization;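 active means inhibition above the screen mean inhibition plus 3 SD, computed separately per campaign, cut at about 18% in these data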;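 further: inhibitors lower polarization as less probe binds the enzyme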
GSTO1 inh: inhibitors of recombinant GSTO1, primary screen, counter-screen for RBBP9 inhibitor project, biochemical, fluorescence polarization. inhibition, % at 5.96 µM. actives 1.1% (n = 300,000). Glutathione S-transferase omega-1 (Homo sapiens), P78417. activity-based probe fluorescence polarization;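 active means inhibition above the campaign mean inhibition plus 3 SD, cut at about 35% in these data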
PAD4 inh: human PAD4 inhibitors, primary screen, biochemical, fluorescence polarization, 1536-well format; recombinant PAD4, RCA probe fluorescence polarization; inhibition, % at 6.36 µM; actives 0.41% (n = 330,000); Protein-arginine deiminase type-4 (Homo sapiens), Q9UM07;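 active means percent inhibition above a cutoff equal to the mean of all tested compounds plus 3 SD, cut at about 15% in these data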
Target sequence (Q9UM07 whole entry, looked up): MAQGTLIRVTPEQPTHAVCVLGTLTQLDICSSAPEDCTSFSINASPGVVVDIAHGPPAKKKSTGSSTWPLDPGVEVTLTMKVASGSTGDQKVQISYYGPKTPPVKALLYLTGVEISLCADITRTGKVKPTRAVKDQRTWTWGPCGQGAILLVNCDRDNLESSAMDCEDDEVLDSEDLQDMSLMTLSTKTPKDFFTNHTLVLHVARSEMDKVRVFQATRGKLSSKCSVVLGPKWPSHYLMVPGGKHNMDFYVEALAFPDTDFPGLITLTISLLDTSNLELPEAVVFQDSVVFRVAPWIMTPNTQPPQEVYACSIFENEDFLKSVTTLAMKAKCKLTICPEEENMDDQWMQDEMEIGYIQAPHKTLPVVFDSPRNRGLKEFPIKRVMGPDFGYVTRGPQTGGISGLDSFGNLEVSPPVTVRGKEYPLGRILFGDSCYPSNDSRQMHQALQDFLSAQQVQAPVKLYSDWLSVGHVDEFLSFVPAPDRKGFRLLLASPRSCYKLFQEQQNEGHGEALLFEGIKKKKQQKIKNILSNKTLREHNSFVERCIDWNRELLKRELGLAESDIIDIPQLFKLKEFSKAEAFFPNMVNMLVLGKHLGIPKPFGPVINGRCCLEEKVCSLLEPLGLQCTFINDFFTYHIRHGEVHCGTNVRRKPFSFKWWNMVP
A number is an active result; - = inactive; . = no result shown. Shown are actives, neighbours in structure and some others; about 2.3% of the full set was active somewhere.

SMILES | pPAFAH inh | PME-1 inh | Fam108B counter | GSTO1 inh | PAD4 inh
CC(C)CSc1nc2ccccc2[nH]1 | - | - | - | - | -
O=C1C=C(c2cccc3c2sc2ccccc23)C[C@@H](c2ccc(Cl)cc2)C1 | - | - | . | . | -
Cc1ccc(NC(=O)CCl)cc1S(=O)(=O)N1CCCCCC1 | - | - | - | 76 | -
CCC1CCCCN1S(=O)(=O)c1ccc(-n2cnnn2)c(C)c1 (centres undefined) | - | - | - | - | -
Cc1onc(-c2ccccc2)c1C(=O)N(Cc1ccccc1)C(C)C | - | - | - | - | -
Cc1ccc(-c2c(C(=O)NCc3ccccc3)oc(=O)c3ccccc23)cc1 | 32.0 | - | - | - | -
CC(=O)N(C(C)=O)n1c(C)nc2sc3c(c2c1=O)CCCC3 | - | - | - | - | -
CCOc1ccc(OCc2ccc(C(=O)Nc3ccc(Cl)cn3)o2)cc1 | - | - | - | - | -
CCc1nc2sc3c(c2c(=O)n1NC(=O)CCl)CCCC3 | - | - | - | 58 | -
c1ccc2c(c1)CCN(c1nc(CN3CCOCC3)nc3sc4c(c13)CCCC4)C2 | 32 | - | - | - | -
CCOC(=O)c1c(C)[nH]c(C)c1C(=O)COC(=O)c1ccc(OC)c(OC)c1 | - | - | - | 35 | -
COC(=O)CCCC1=CC2=CC(=O)C(C)(OC(=O)c3cccs3)C(=O)C2=CN1C1CCCC1 (centres undefined) | - | - | - | 37 | -
COc1ccc2[nH]c(=O)c(-c3noc(-c4ccccc4)n3)cc2c1 | - | 48.7 | - | - | -
CCCn1c(CNc2ccccc2O)nc2ccccc21 | - | - | - | 35 | -
O=C(c1ccccc1Cc1ccccc1)N1CCN(S(=O)(=O)c2ccccc2Br)CC1 | - | - | - | - | -
O=C1CCCc2c1sc1nc3n(c(=O)c21)CCCCC3 | - | - | - | - | -
Cc1ccc(OCC(=O)Nc2ccc(N3CCCC3)cc2)cc1C | 30 | - | - | - | -
COC(=O)C1=C(C(=O)OC)[C@@H]2N(Cc3ccccc3)c3ccccc3[C@@]23C[C@@H](C(=O)OC)N(C(=O)NC(C)(C)C)C3=N1 | - | - | - | - | -
O=C(NCCO)Nc1ccc2nsnc2c1 | - | - | - | - | -
CN(C)S(=O)(=O)c1ccc(C(=O)NCc2nnc(SCC(=O)Nc3ccc(F)cc3)n2-c2ccc(F)cc2)cc1 | - | - | - | - | -
CC1(C)Cc2c(c(-c3ccccc3)[nH]c(=O)c2C#N)CS1 | - | - | - | - | -
CSc1ccccc1C(=O)N1CCC2(CC1)CC(=O)c1ccccc1O2 | - | - | - | - | -
OC(CNC1CCCCC1)COCCOc1ccc(Br)cc1 (centres undefined) | - | - | - | - | -
CCOc1ccccc1C(=O)NCC(=O)NNC(=O)c1cccc(S(=O)(=O)Nc2ccc(OC)cc2)c1 | 26 | - | - | - | -
O=C(C(=O)N1CCCCC1)c1cn(CC(=O)N2CCCCCC2)c2ccccc12 | - | - | - | - | -
SMILES | pPAFAH inh | PME-1 inh | Fam108B counter | GSTO1 inh | PAD4 inh
COc1ccc(NS(=O)(=O)c2cccc(C(=O)NNC(=O)c3cc(S(N)(=O)=O)ccc3OC)c2)cc1 | 25 | - | - | - | -
O=C(O)c1ccc(/C=N\Nc2ccc(S(=O)(=O)N3CCOCC3)cc2[N+](=O)[O-])cc1 | - | - | - | - | -
Cn1cccc1C(=O)NNC(=O)COc1ccccc1Cl | - | - | . | . | -
Oc1ccccc1/C=N/Nc1cc(N2CCCC2)nc(N2CCCC2)n1 | - | - | - | 73 | -
CCC1CCc2c(sc(NC(=O)c3ccoc3C)c2C(N)=O)C1 (centres undefined) | 25 | - | - | - | -
CCC(C)NC(=O)c1ccc(CS(=O)(=O)Cc2ccc(Cl)cc2)o1 (centres undefined) | 26 | - | - | - | -
C/C(=N\Nc1nc2ccccc2[nH]1)c1ccc2c(c1)OCO2 | - | - | - | - | -
COc1cccc(-c2nn(-c3ccccc3)cc2CN(C)C(C)c2ccon2)c1 (centres undefined) | - | - | - | - | -
Cc1ccc(C(=O)COC(=O)c2cccc(NC(=O)c3ccc([N+](=O)[O-])cc3[N+](=O)[O-])c2)cc1 | - | 32 | - | - | -
COC(=O)Cc1cc(=O)[nH]c(Nc2nc3ccccc3o2)n1 | 28 | - | - | - | -
C/C(=N/NS(=O)(=O)c1ccc(Cl)cc1)c1cccc(NC(=O)c2ccc(Cl)cc2Cl)c1 | 25 | - | - | - | -
Cc1ccc(S(=O)(=O)CCC(=O)Oc2ccc(-c3nnco3)cc2)cc1 | 29 | - | - | - | -
Oc1ccc(N2CCN(C(c3cccs3)c3nnnn3CCc3ccccc3)CC2)cc1 (centres undefined) | 30.1 | - | - | - | -
CCOc1cc(-c2nn3cnnc3s2)cc(OCC)c1OCC | 28 | - | - | - | -
Nn1c(C2COc3ccccc3O2)n[nH]c1=S (centres undefined) | - | - | - | 35 | -
Cc1cc([N+](=O)[O-])cc2c1NC(=O)C2(O)N1CCCC(C)C1 (centres undefined) | - | - | - | 37 | -
COc1ccc(/C=N/Nc2cc(C)nc(-n3nc(C)cc3C)n2)c(OC)c1 | - | 54 | - | - | -
CC(=O)Nc1ccc(S(=O)(=O)N2CCC(NC(C)=O)(c3cccc(F)c3)CC2)cc1 | 27 | - | - | - | -
Cc1ccccc1NS(=O)(=O)c1ccc(OCCNS(C)(=O)=O)cc1 | 32 | - | - | - | -
COc1ccc2[nH]c(O)c(N=NC(=O)Cc3cccs3)c2c1 | 25 | - | - | - | -
O=C(Nc1nc(-c2ccccn2)cs1)c1ccc(Cl)s1 | - | - | - | 44 | -
CC(C)(C)c1ccc(NC(=O)COC(=O)c2ccc([N+](=O)[O-])s2)cc1 | - | 33 | - | 40 | -
CC(C)(C)OC(=O)N1CCC2(CC1)Oc1ccc(Cl)cc1C(=O)C21CC(c2ccc(Cl)cc2)=NO1 (centres undefined) | - | - | - | - | -
COc1ccc2oc3cc(C)[n+]([O-])c(-c4ccc(C)cc4)c3c2c1 | - | - | - | - | -
CS(=O)(=O)NCCCCNc1ccc(C(F)(F)F)cc1[N+](=O)[O-] | 26 | - | - | - | -
SMILES | pPAFAH inh | PME-1 inh | Fam108B counter | GSTO1 inh | PAD4 inh
CCN(CC)S(=O)(=O)c1ccc(C(=O)OCC(=O)NCc2ccco2)cc1 | - | - | - | - | -
Cn1nc(C(=O)OCc2ccc(F)cc2)c2ccccc2c1=O | - | - | - | - | -
O=C(NC1CC1)c1ccc2c(c1)S(=O)(=O)c1cc(Cl)ccc1C2=O | - | - | . | . | 19.9
O=C(CNCCC1=CCCCC1)Nc1ccc(N2CCCCCC2)cc1 | 32 | - | - | - | -
COc1ccc(C(=O)NCC(c2ccc(F)cc2)N2CCOCC2)cc1S(=O)(=O)N1CCCC1 (centres undefined) | - | - | - | - | -
Cc1cc(C=O)c(C)n1-c1cccc(C(=O)O)c1 | - | - | - | - | -
